This note sets out measurements from PubChem BioAssay (Tox21).

Activity calls are given as the source filed them. A call without a number means that no potency is given here. Calls come from the whole dose curve.

A short description of the test: G protein-coupled receptor (GPCR) small molecule agonists, calcium flux assay: HEK293 wild type cell line counter screen (AID 1920065). To be noted: HEK293 WT calcium flux, fluorescence, agonist mode; series mostly up to 57.6 µM. The source says: U.S. Tox21 Program National Center for Advancing Translational Sciences [NCATS] Division of Preclinical Innovation [DPI] U.S. Environmental Protection Agency [EPA] National Institutes of Environmental Health Sciences [NIEHS] National Toxicology Program [NTP] U.S. Food and Drug Administration [FDA] Assay overview: The increased intracellular calcium release that occurred upon G protein-coupled receptor (GPCR) activation led to the frequent use of calcium flux assays to detect GPCR activation. For the purpose of studying and screening compounds that may activate GPCR, receptor-overexpressing models were typically generated using Hek293 wild-type (WT) cells. In order to eliminate the compounds that may have induced calcium release for non-specific activation, a counter-assay utilizing calcium flux on Hek293 WT cells was performed. The data were formulated in order to serve as a control for any calcium flux detection utilizing Hek293 cells with either GPCR overexpression or gene modification. The procurement of Hek293 WT cells from ATCC. Fluorescence intensity can be utilized to determine the activation of the compound in a calcium flux assay. As a counter control, this cell line was utilized to screen the Tox21 10K compound library.
Assay Protocol Summary: Hek293 cells were dispensed at 1500cells/4uL/well in 1536-well black wall/clear bottom plates using a multidrop dispenser. After the assay plates were incubated at a 37 C/5% CO2 incubator for 18 hours, 4 uL of Calcium Dye Solution was added to each well. The plates were incubated at 37 C for 1 hour. For agonist mode, 23 nL of compounds dissolved in DMSO, positive control (ATP) or DMSO only was transferred to the assay plate by a pin tool station. The fluorescence intensity in the plates was measured using FDSS 7000EX kinetic plate reader with a filter set of Ex/Em=480/540 for 3 min at 1 sec intervals. Each test compound was measured at 15 concentrations and in triplicates.
A general note: Calcium assays in cells follow changes in intracellular calcium, usually with a dye or a luminescent sensor.
On to `Cc1ccc2c(n1)Oc1ccc(C(C)C(=O)OCC(=O)N(C)C)cc1C2` (stereo not given), for which the Potency entry is “inactive”.
The result for `CCO[Si](CCC#N)(OCC)OCC` reads “inactive”; that for `CCN(CC)C(=O)c1cccc(C)c1`, “inactive”.
The result for `C/C=C/c1ccc(OC)cc1` reads “inactive”; that for `CN1C(C(=O)Nc2ccccn2)=C(O)c2ccccc2S1(=O)=O`, “inactive”.
The entry for `CC(=O)Nc1c(I)c(NC(C)=O)c(I)c(C(=O)O)c1I` is “inactive”; for `NC(=O)c1ccccc1O` it is “inactive”.
Turning to `CC(O)CC(C)(C)O` (stereo not given), the Potency entry is “inactive”.
On to `COc1cc(OC)c(C(=O)CCCN2CCCC2)c(OC)c1`, for which the Potency entry was “inactive”.
The result for `NC(=O)c1cccnc1` reads “inactive”; that for `CC(C)(N)CO`, “inactive”; that for `CS(=O)(=O)c1ccc([C@@H](O)[C@@H](CO)NC(=O)C(Cl)Cl)cc1`, “inactive”.
The entry for `O=C(O)c1ccc2c(c1)C(=O)OC2=O` is “inactive”; for `NC(=O)/N=N/C(N)=O` it is “inactive”; for `C=Cc1cccc(C)c1` it is “inactive”.
The result for `CC1=C(/C=C/C(C)=C/C=C/C(C)=C/CO)C(C)(C)CCC1` reads “inactive”.
As to `O=S(=O)(O)c1ccc2nc(-c3ccccc3)[nH]c2c1`, the Potency result is “inactive”.
The entry for `COc1ccc(Nc2ccccc2)c(C)c1` is “inactive”.
The result for `CCCCCCCCCCCC[N+](C)(C)Cc1ccccc1` reads “inactive”; that for `OC(Cn1cncn1)(Cn1cncn1)c1ccc(F)cc1F`, “inactive”; that for `COc1ccc(C)cc1N`, “inactive”.
For `CCC(=O)/C=C/C1C(C)=CCCC1(C)C` (stereo not given), the Potency entry is “inactive”.
The entry for `CCOC(=O)C1OC1c1ccccc1` (stereo not given) is “inactive”.
The entry for `CC(=O)CCC=C(C)C` is “inactive”; for `c1ccc2c(c1)Cc1ccccc1-2` it is “inactive”.
The entry for `Brc1ccc(Br)c(Br)c1` is “inactive”.
Regarding `c1cnc2c(c1)ccc1cccnc12`, the Potency entry is “inactive”.
Take `CC/C(C)=N/O`: the Potency result is “inactive”.
The result for `O=C(O)CCCC(=O)O` reads “inactive”; that for `C[C@H]1C[C@H]2[C@@H]3CCC4=CC(=O)C=C[C@]4(C)[C@@]3(F)[C@@H](O)C[C@]2(C)[C@@]1(O)C(=O)CO`, “inactive”.
The result for `Cc1ccc(Cl)cc1` reads “inactive”; that for `Oc1c(Cl)cc(Cl)c(Cl)c1Cc1c(O)c(Cl)cc(Cl)c1Cl`, “inactive”.
The entry for `C[C@]12C[C@H](O)[C@H]3[C@@H](CCC4=CC(=O)CC[C@@]43C)[C@@H]1CC[C@@H]2C(=O)CO` is “inactive”; for `O=C(O)Cc1ccccc1Nc1c(Cl)cccc1Cl` it is “inactive”.
`Cc1ccc(C)c(O)c1C`: the Potency entry is “inactive”.
Regarding `COC(C)COC(C)COC(C)CO` (stereo not given), the Potency entry was “inactive”.
The entry for `Nc1nc2ccccc2[nH]1` is “inactive”; for `CCCCCCCCCC` it is “inactive”.
Turning to `CCCN(CCC)C(=O)SCC`, the Potency entry was “inactive”.
The entry for `C=CC(C)(CCC=C(C)C)OC(C)=O` (stereo not given) is “inactive”.
